Compound activity deposited in PubChem by National Center for Advancing Translational Sciences (NCATS).
An excerpt weighted towards active compounds, which were near 1.4% of everything screened.
Glioma ERSR ind: qHTS for Inducers of the Endoplasmic Reticulum Stress Response (ERSR) in Human Glioma: qHTS; U87-MG GRP78 promoter luciferase reporter, 16 h; Potency, µM, for the others: at the highest dose activation, hits mostly activators; 420,000 compounds, 0.02% hits; AID 602332, 2012; note: potency is the fitted concentration of half-maximal effect; series mostly up to about 76 µM; % of control where 0% means no effect; nearly all actives have a fitted effect of over 35% in size
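Stably transfected U87-MG glioma cells carrying a GRP78-based luciferase sensor; 16 h compound incubation. Luminescence end-point read 10 min after Bright-Glo addition at room temperature.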
RXFP1 ag: qHTS Assay for Agonists of the Relaxin Receptor RXFP1; Relaxin receptor 1 (Homo sapiens), Q9HBX9; HEK293T-RXFP1 cAMP TR-FRET, 30 min; response scale: percent of porcine relaxin response, buffer zero; Potency, µM (titrated, usually from 57.5 µM), for the others: at the highest dose activation, hits mostly activators; 370,000 compounds, 0.3% hits; note: potency is the fitted concentration of half-maximal effect; % is set by controls: 0 for no effect and ±100 for the full control effect; nearly all actives have a fitted effect of over 60% in size
Target sequence (Q9HBX9 whole entry, looked up): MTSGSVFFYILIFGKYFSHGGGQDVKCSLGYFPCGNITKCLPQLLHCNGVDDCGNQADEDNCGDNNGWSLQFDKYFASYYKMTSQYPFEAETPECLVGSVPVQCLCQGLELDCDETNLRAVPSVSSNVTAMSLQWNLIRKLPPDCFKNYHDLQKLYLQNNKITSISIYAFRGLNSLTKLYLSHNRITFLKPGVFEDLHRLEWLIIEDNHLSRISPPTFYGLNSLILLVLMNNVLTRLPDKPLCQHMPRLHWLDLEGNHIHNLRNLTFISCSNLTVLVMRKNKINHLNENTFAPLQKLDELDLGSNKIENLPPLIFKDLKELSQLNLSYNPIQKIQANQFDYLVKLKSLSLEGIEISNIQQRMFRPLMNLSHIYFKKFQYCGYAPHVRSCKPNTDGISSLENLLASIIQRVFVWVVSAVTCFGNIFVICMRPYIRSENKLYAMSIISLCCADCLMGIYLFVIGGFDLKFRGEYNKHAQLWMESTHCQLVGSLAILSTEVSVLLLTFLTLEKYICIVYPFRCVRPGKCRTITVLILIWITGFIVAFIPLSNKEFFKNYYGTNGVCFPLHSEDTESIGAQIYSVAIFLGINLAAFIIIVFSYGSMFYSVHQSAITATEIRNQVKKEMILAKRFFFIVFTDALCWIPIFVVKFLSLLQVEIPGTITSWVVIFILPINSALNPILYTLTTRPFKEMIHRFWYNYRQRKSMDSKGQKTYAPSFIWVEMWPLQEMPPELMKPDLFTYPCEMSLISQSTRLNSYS
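Agonist response is measured as cAMP accumulation in an RXFP1-transfected HEK293T line under PDE4 inhibition. Values are scaled between buffer-only and 29 nM porcine relaxin, and EC50s come from standard Hill equation fits.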
RXFP1 antagonist: qHTS Assay for Antagonists of the Relaxin Receptor RXFP1. Relaxin receptor 1 (Homo sapiens), Q9HBX9. HEK293-RXFP1, relaxin-stimulated cAMP HTRF, 30 min; hits give low values. activity change, negative = inhibition, % at 57.5 µM. 350,000 compounds, 0.59% hits;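 active = activity change of -60% or lower, but not beyond a set lower limit; inconclusive = change between -60% and -40%, or beyond the set limit; inactive = change above -40%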; note: % is set by controls: 0 for no effect and ±100 for the full control effect
KCNH2 3.1 block: qHTS for Inhibitors of KCHN2 3.1: Mutant qHTS; Potassium voltage-gated channel subfamily H member 2, brain isoform KCNH2 3.1 (human); activity change, % (tested at about 1.8 µM); U2OS KCNH2 3.1, thallium flux FluxOr; hits give low values; 340,000 compounds, 0.95% hits;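 active = maximum activity change below -70%; inconclusive = maximum activity change from -70% to -50%; inactive = maximum activity change above -50%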;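 note: thallium influx rate constant from kinetic fluorescence after stimulation buffer; % is set by controls: 0 for no effect and ±100 for the full control effect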
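FluxOr-based Tl+ influx in U2OS cells transduced with KCNH2 3.1 virus; rate constants normalized to DMSO controls.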
PTHR1 ag: qHTS for PTHR1 Agonists: Primary Screen; Parathyroid hormone/parathyroid hormone-related peptide receptor (Homo sapiens), Q03431; HEK293 GP2 PTHR1 cells, GloSensor cAMP luminescence, 1 h; Potency, µM (top dose mostly 115 µM), inactives show at the top dose activation, usual class: activators; 410,000 compounds, 0.075% hits; note: potency is the fitted concentration of half-maximal effect; nearly all actives have a fitted effect of over 55% in size
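HEK-293-derived GP2 cells expressing PTHR1 and a GloSensor cAMP reporter, 3,000/well, plated overnight, given luciferin plus IBMX (each 0.5 mM as added) for 1 h at 37 °C, then compound for 1 h at 37 °C. Luminescence was read after 15 min at room temperature.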
KCNH2 WT inh: qHTS for Inhibitors of KCHN2 3.1: Wildtype qHTS; U2OS, BacMam KCNH2, thallium flux FluxOr; hits give low values; 340,000 compounds, 0.37% hits; activity change, % at 1.84 µM;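 active = maximum activity change below -70%; inconclusive = maximum activity change between -70% and -50%; inactive = maximum activity change above -50%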; note: % is set by controls: 0 for no effect and ±100 for the full control effect
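U2OS cells were transduced with wild-type KCNH2 virus (2.03 x 10^8 / mL) for 4 h at room temperature, then cultured overnight at 37 C. Thallium flux was read with FluxOr dye. Rate constants were normalized to DMSO controls.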
Active calls of the source: *; i = inactive; ? = inconclusive; / = no result shown; ! = a repeat was not active; [ ] = another dose, or the depositor's remark. Unless noted, calls come from the whole dose curve; as a rule, active = well fitted curve in the direction sought with a large enough effect; inconclusive = small, poorly fitted or top-dose-only effect, or another doubt; inactive = no such curve, though single readings can be large; an effect the other way counts as inactive or inconclusive.

SMILES	Glioma ERSR ind	RXFP1 ag	RXFP1 antagonist	KCNH2 3.1 block	PTHR1 ag	KCNH2 WT inh
COc1ccc(C(=O)Nc2ccc(NC(=O)C3CC3)nc2)cc1	-1.9%	2.8%	-5.9	10.9	-10.7%	-2.4
COc1cc(NC(=O)c2ccccc2)c(C)cc1NC(=O)CC(CC(=O)O)c1ccccc1 (stereo unspecified)	-0.9%	-1.6%	12.7	-13.3	-29.6%	-7.6
C[C@H](CO)N1C[C@H](C)[C@H](CN(C)C(=O)Cc2ccccc2)OCc2cnnn2CCCC1=O	-1.9%	/	-11.1	17.9	-15.1%	-264.5*
CC(=O)N1CC(=O)N=C1SCC(=O)Nc1nc(-c2ccccc2)c(-c2ccccc2)s1	-1.9%	1.3%	-86.4*	?	i	?
Cc1ccc(NC(=O)CC(C)S(=O)(=O)c2ccc3c(c2)NC(=O)CO3)cc1C (stereo unspecified)	0.6%	2.0%	-0.7	0.0	-25.3%	-21.2
COc1ccc(NC(=O)/C=C/c2ccccc2)c([N+](=O)[O-])c1	4.5%	6.2%	13.6	-13.0	-9.0%	-6.3
CC1(C)NC(=O)N(CC(O)CNC23CC4CC(CC(C4)C2)C3)C1=O (stereo unspecified)	-2.7%	0.0%	-10.1	8.1	i	-99.9*
Cc1cc(-c2ccc(C(C)C)c(S(=O)(=O)Nc3cc(C)on3)c2)on1	-1.6%	0.7%	-65.2*	1.1	i	-5.3
CCCN1CCC(=O)N([C@H](COc2ccccc2)c2ccccc2)CC1	0.7%	-0.6%	/	-95.4*	i	19.9
Cc1cc(C(=O)N/N=C/c2ccc(N(C)C)o2)cs1	4.9%	0.6%	-5.6	5.0	-43.7%	3.2
CCOc1ccccc1OCC(=O)NNC(=O)Cn1cnc2c1c(=O)n(C)c(=O)n2C	-3.4%	22.4µM*	-8.3	-10.0	i	5.7
O=C(Cn1cc(S(=O)(=O)Cc2ccccc2Cl)c2ccccc21)NCCc1ccccc1	1.2%	1.1%	-3.8	/	-7.7%	/
Brc1cccc(CN2CCCCCC2)c1	-2.0%	1.2%	-15.2	-2.0	-2.4%	3.1
COc1ccc(C(=O)NCc2ccccc2CN2CCCC2)cc1S(=O)(=O)N1CCOCC1	-5.1%	-0.2%	-9.0	0.6	-24.4%	37.0
Cc1ccsc1CN(Cc1ccco1)C(=O)c1ccc(Cl)cc1	-2.0%	4.6%	-74.4*	/	i	/
COc1cc2c(cc1OC)C(Cc1ccc(O)cc1)N(C)CC2 (stereo unspecified)	-5.8%	1.6%	-6.8	9.6	-16.5%	-9.8
COc1ccc(NC(=O)CCS(=O)(=O)c2nc(-c3cccs3)cc(C(F)(F)F)n2)cc1	-9.9%	3.2%	?	/	-1.2%	/
Cc1cc(NC(=O)CCN2C(=O)C3C4C=CC(C4)C3C2=O)c2ccccc2n1 (stereo unspecified)	-7.0%	-0.7%	2.2	-138.0*	i	-133.2*
Cc1ccc(C(=O)Nc2nc(C)c(C(=O)N(C)C)s2)o1	-0.6%	0.4%	2.8	-13.7	-5.7%	-12.1
CCCNc1ncnc2nc[nH]c12	-5.1%	2.1%	/	8.4	i	-7.6
CC(C)CN1CCC(=O)N(C(CSc2ccc(Br)cc2)c2ccccc2)CC1 (stereo unspecified)	-3.9%	/	/	/	/	/
CCc1ccc(-c2nc(CN3CCCC(C(=O)NCc4ccccc4Cl)C3)c(C)o2)cc1 (stereo unspecified)	1.6%	1.9%	/	/	-35.1%	/
COCCNc1nc(SCC(=O)N2CCN(c3ccccc3OC)CC2)nc2ccccc12	-1.8%	2.8%	-0.2	-120.2*	i	2.1
O=C(CN1C(=O)NC(c2ccccc2)(c2ccccc2)C1=O)N1CCN(c2ccccc2F)CC1	-3.2%	1.0%	2.9	-198.1*	i	1.1
CNC(=O)c1ccc2c(c1)N(Cc1cc(C)ccc1C)C(=O)c1ccccc1S2	/	0.4%	-12.6	/	-21.2%	/
SMILES	Glioma ERSR ind	RXFP1 ag	RXFP1 antagonist	KCNH2 3.1 block	PTHR1 ag	KCNH2 WT inh
COc1ccc(C=C2C=C(C(C)(C)C)C(=O)C(C(C)(C)C)=C2)cc1OC	13.3%	-0.2%	-88.0*	-14.7	-6.3%	-12.4
COCCNC(=O)c1ccccc1NC(=O)CN(c1ccc2c(c1)OCO2)S(C)(=O)=O	-3.7%	0.2%	-13.6	2.3	?	-6.0
CC(C)Cc1nnc(NC(=O)CCc2c[nH]c3ccccc23)s1	1.3%	2.0%	-6.5	19.6	-15.3%	-2.4
Cc1sc(NC(=O)CSC2=NCCS2)nc1-c1ccccc1	14.3%	-0.1%	6.2	-12.9	-47.3%	-29.9
CCCN1CCC(=O)N([C@H](CO)c2ccccc2)CC1	-1.6%	-0.3%	/	6.1	i	-2.8
COc1cc(-c2cc(OC)c3c(C)oc(C)c3c(=O)c2)ccc1OC(=O)c1ccccc1F	-2.4%	1.3%	-68.4*	/	i	/
C=CCc1cc(C)ccc1OCC(O)CN1CCN(c2ccccc2)CC1 (stereo unspecified)	-1.0%	0.8%	-6.7	-20.8	i	31.7
O=C(/C=C/c1ccco1)Nc1cccc(S(=O)(=O)N2CCOCC2)c1	-2.9%	1.0%	-6.8	7.0	-0.9%	-106.7*
Cc1ccc(N=Cc2cc3c(cc2O)OC(N)=C(C#N)C3c2ccccc2)cc1 (stereo unspecified)	-8.7%	-0.2%	-68.8*	4.8	-82.7%	-10.0
CCOc1cc(S(=O)(=O)N2CCN(Cc3ccccc3)CC2)ccc1Br	-5.9%	-0.2%	-20.1	-81.6*	i	-9.9
CCc1cccc(NC(=O)C2CCCN(c3cnccn3)C2)c1 (stereo unspecified)	-3.6%	0.6%	11.3	0.9	-3.0%	-14.1
COc1ccc(N(Cc2cccs2)C(=O)COc2cccc(C)c2C)cc1	-4.5%	-0.3%	-71.7*	/	-28.3%	/
COc1cc(/C=N/NC(=O)c2ccncc2)ccc1OC(=O)c1cccc(Br)c1	-4.7%	-2.5%	-72.5*	-31.6	-21.2%	-3.5
O=C(c1ccc2c(c1)OCO2)C1CCCN(Cc2ccccc2OC(F)F)C1 (stereo unspecified)	-5.1%	-1.4%	-24.8	-21.7	i	28.1
